# Experimental data as given in PubChem BioAssay AID463173 (ICCB-Longwood Screening Facility, Harvard Medical School, 2010).
# About 4,300 (8.3%) of roughly 52,000 compounds were called active. For the sample, actives were picked, then their nearest neighbours and some compounds at random. Unmarked numbers belong to inactive results. Cut-off read from the data, not from the text of the source: active = survival mostly below about 52% (no sharp cut-off); inactive = mostly above about 56%.
# System: DeltatarO mutant
# Experiment: S. aureus survival, RN4220 and DeltatarO strains – OD600, teichoic acid synthesis inhibitors, primary screen (AID 463173)
# Conditions: S. aureus RN4220 wild type/DeltatarO growth, OD600, 18 h, active compounds read low, screened at 18.75 µg/mL (by protocol)
row,Compound,survival
1,Cc1ccccc1Cn1nnc2c(=O)[nH]c(C3CCN(C(=O)c4ccccc4)CC3)nc21,17% (active)
2,CCOc1ccccc1NC(=O)N1c2ccccc2Sc2ccccc21,55%
3,Cc1cc(C)c2nc(NCCNC(=O)C3CCCCC3)c(C#N)cc2c1,93%
4,Cc1ccn2c(Nc3ccccc3)c(-c3c[nH]c4ccccc34)nc2c1,86%
5,Cc1ccc(C(=O)c2cn(Cc3ccccc3)c3ccccc3c2=O)cc1,75%
6,O=C(NCCc1csc2nc(-c3ccc(F)cc3)nn12)c1cccc(C(F)(F)F)c1,78%
7,CC1=C(C(=O)Nc2ccccc2)C(c2cccnc2)n2nc(SCc3ccccc3Cl)nc2N1 (centres undefined),179%
8,O=C1/C(=C\c2cccnc2)SC(=S)N1C1CCS(=O)(=O)C1 (centres undefined),93%
9,COc1ccc(C(=O)Nc2cc3cc(Cl)ccc3oc2=O)cc1OC,73%
10,CC(=O)N1CCCC1c1nc2ccccc2n1Cc1cccc(C)c1 (centres undefined),72%
11,COc1cccc(C2C(C(=O)Nc3cccnc3)=C(C)Nc3nc(SCc4ccccc4)nn32)c1 (centres undefined),81%
12,COc1ccc(CCNC(=O)c2cc3c(s2)-c2ccccc2OC3)cc1OC,49%
13,Cc1cc(C)cc(-n2c(SCC(=O)N3CCCCC3)nc3c([nH]c4ccccc43)c2=O)c1,88%
14,CCOc1cc(CNC(=O)c2cc(-c3ccc(Cl)s3)nc3ccccc23)ccc1OC,84%
15,O=C(NCCn1cc(SCc2ccc(F)cc2)c2ccccc21)c1c(F)cccc1F,53% (active)
16,COc1cccc(-c2ccc3c(N)c(C(=O)c4ccc(Cl)cc4)sc3n2)c1,30% (active)
17,Cc1ccc(C)c(N2CCN(C(=O)c3ccc4c(=O)n(CCc5ccccc5)c(=O)[nH]c4c3)CC2)c1,55% (active)
18,Cc1ccc(OC(=O)c2ccc3snnc3c2)cc1,115%
19,Cn1c(=O)c2c(nc(SCC(=O)Nc3ccccc3)n2Cc2ccccc2F)n(C)c1=O,43% (active)
20,Cc1cc(C)c2c(c1)c(C)cc1nnc(SCC(=O)c3ccc(F)cc3)n12,63%
21,Cc1ccccc1CNC(=O)c1ccc(Cn2c(SCc3ccccc3)nc3cccnc32)cc1,0% (active)
22,O=C(NCCc1csc(-c2ccc(Cl)cc2)n1)c1cccs1,89%
23,COc1ccc(OCc2ccc(-c3nc(C#N)c(N4CCN(c5cccc(Cl)c5)CC4)o3)o2)cc1,75%

row,Compound,survival
1,CCC(=O)N1CCc2cc(S(=O)(=O)NC(C(=O)NCc3ccc(OC)cc3)C(C)C)ccc21 (centres undefined),92%
2,Cc1ccc(C(=O)Nc2ccc(S(=O)(=O)N(Cc3ccccc3)c3ccccc3)cc2)cc1,65%
3,CN(Cc1ccccc1)C(=O)CSc1c2c(nc3ccc(Cl)cc13)CCCC2,0% (active)
4,O=C(NCc1ccccc1)c1ccc(Cn2c(=O)c3cccn3c3cccnc32)cc1,108%
5,CSc1nc(NNC(=O)c2ccco2)c2c3c(sc2n1)COC(C)(C)C3,81%
6,Cc1csc2nc(-c3ccc(NS(=O)(=O)c4cc(F)ccc4F)cc3)cn12,87%
7,COc1ccc(-c2nc3ccc(NS(C)(=O)=O)cc3o2)cc1,77%
8,O=C(Nc1ccccc1)NC1(C(=O)NCc2ccc3c(c2)OCO3)CCCCC1,6% (active)
9,Cc1cc(C)cc(Nc2cc(C(=O)NCCCN(Cc3ccccc3)C(C)C)c3ccccc3n2)c1,-4% (active)
10,CCN(CC)C(=O)CSc1nc(-c2ccc(C)cc2)nc2c1Cc1c(CO)cnc(C)c1O2,39% (active)
11,Cc1ccc(COc2ccc(-c3cc(C(F)(F)F)n4nc(C)cc4n3)cc2)cc1,137%
12,CCc1ccc(NC(=O)Cn2c(=O)n(-c3ccc(Cl)c(Cl)c3)c(=O)c3c(C)c(C)sc32)cc1,97%
13,CCc1ccc(NC(=O)C(CC)n2nnc(C(=O)OC)c2C(=O)OC)cc1 (centres undefined),-3% (active)
14,Cc1ccc(-n2nc(C)c3nc(CCC(=O)Nc4ccc(F)cc4)c(=O)n(C)c32)cc1,73%
15,CCOC(=O)c1ccc(NC(=O)Cn2cc(C(=O)C3CC3)c3ccccc32)cc1,68%
16,CCOC(=O)c1cnc2ccc(C(=O)OC)cc2c1Nc1ccc(OCc2ccccc2Cl)cc1,151%
17,COc1cc(Cl)c(S(=O)(=O)NCCc2c(C)[nH]c3c(C)cccc23)cc1Cl,57%
18,Cc1ccc(NC(=O)Cn2nnc3sc4c(c3c2=O)CCCC4)c(C)c1,86%
19,CCc1cccc(NC(=O)CSc2n[nH]c(-c3ccccc3Cl)n2)c1,66%
20,Cc1ccc(Nc2sc(C(=O)c3ccc(F)cc3)c(N)c2S(=O)(=O)c2ccc(C)cc2)cc1,116%
21,Cc1c(C(=O)Nc2ccc(-n3c(C)nc4ccccc4c3=O)cc2)cccc1[N+](=O)[O-],99%
22,O=C(Nc1ccc(N2CCN(C(=O)c3ccco3)CC2)cc1)c1ccccc1,93%
23,Cc1ccccc1Nc1c(-c2ccccc2)nc2cccc(C)n12,98%

row,Compound,survival
1,COc1cccc(CNC(=O)c2ccc3c(c2)N(C)C(=O)C2CCCCN32)c1 (centres undefined),72%
2,Cc1ccc(CNC(=O)C(=O)NCC(c2ccco2)S(=O)(=O)c2cccs2)cc1 (centres undefined),101%
3,COc1cc(Cl)c(C)cc1NC(=O)CCn1cnc2onc(-c3ccc(F)cc3)c2c1=O,77%
4,CC(C)NC(=O)C1CC(c2ccc(Cl)cc2)=NO1 (centres undefined),84%
5,COc1ccccc1C(=O)Nc1ccc(-c2cc(C(F)(F)F)nn2-c2ccccc2)cc1,45%
6,CCN(CC)S(=O)(=O)c1ccc2c(c1)N(CC(=O)N1CCN(c3cccc(C(F)(F)F)c3)CC1)C(=O)CO2,68%
7,COc1ccc(C2C=C(c3ccc(F)cc3)Nc3nc(-c4ccc(Cl)cc4)nn32)cc1 (centres undefined),104%
8,Oc1ccc(NCc2ccccc2OCc2ccccc2F)cc1,60%
9,Nc1nc(N)nc(COc2ccccc2)n1,102%
10,CN1C(=O)SC(N(CC(N)=O)c2ccccc2)C1=O (centres undefined),61%
11,COc1cccc(-n2nnc(-c3nc(-c4ccccc4F)no3)c2C)c1,84%
12,CCSc1nnc(C2CCCN(C(=O)NCc3ccccc3)C2)n1C (centres undefined),84%
13,CCn1c(C(=O)Nc2c(C)cccc2C)cc2sc(Cl)cc21,60% (active)
14,O=C(O)CN1CCCCC1,89%
15,O=C(Nc1sc2c(c1C(=O)Nc1cccc(Cl)c1)CCCC2)c1cccs1,159%
16,Fc1ccc(-c2ccc(CNCCSc3nnnn3-c3ccccc3)o2)cc1,28% (active)
17,CCN(Cc1nc(-c2ccc(OC)c(OC)c2)no1)S(=O)(=O)c1ccc(OC)cc1,47%
18,O=C(O)Cn1nc(N2CCN(c3ccc(F)cc3)CC2)ccc1=O,84%
19,Nc1ccc(N2CCN(c3ncc(C(F)(F)F)cc3Cl)CC2)c(C(F)(F)F)c1,-5% (active)
20,O=C(Nc1ccc(F)cc1)c1cccc(N2CCCS2(=O)=O)c1,70%
21,CCCCN(C)CCCNC(=O)c1cc(-c2ccc(Br)s2)nc2ccccc12,33%
22,Cn1cc(-c2cc3n(n2)CCC(=O)N3CCCC(=O)Nc2ccccc2Cl)c2ccccc21,-5% (active)
23,CC(C)Oc1ccc(C(=O)N(Cc2ccco2)Cc2cccs2)cc1,36% (active)

row,Compound,survival
1,COC(=O)c1c(-c2ccc(Cl)cc2)noc1N1CCN(c2ccc(F)cc2)CC1,83%
2,CC(C)Sc1ncc(Cl)c(C(=O)Nc2ccc(S(=O)(=O)Nc3ncccn3)cc2)n1,50%
3,Cn1c(=O)n(C)c2cc(CNCc3ccc(F)cc3)ccc21,92%
4,CCOc1ccccc1C(=O)Oc1c(Sc2ccccc2)c(C)nn1C(C)(C)C,91%
5,COc1cccc(Nc2sc(C(=O)c3ccc(F)cc3)c(N)c2C(=O)NCc2ccc(Cl)cc2)c1,8% (active)
6,Cc1ccc2c(=O)cc(C(=O)Nc3ccc(S(=O)(=O)Nc4ncccn4)cc3)oc2c1C,76%
7,COc1cccc(OC)c1C(=O)Nc1cccc(-c2cn3ccsc3n2)c1,82%
8,Cn1c(=O)c2c(nc(N3CCOCC3)n2Cc2cccc(Br)c2)n(C)c1=O,80%
9,COc1cc(CN(C(=O)COc2ccc(C)c(C)c2)c2ccccn2)cc(OC)c1OC,71%
10,CC(=O)Nc1cc(-c2nc3ccccc3s2)ccc1C,83%
11,Cc1cccc(NC(=O)C2CCCN(S(=O)(=O)c3ccc4c(c3)oc(=O)n4C)C2)c1C (centres undefined),83%
12,c1ccc2c(c1)[nH]c1c(N3CCOCC3)ncnc12,68%
13,Cc1ccc(CN(C(=O)COc2cccc([N+](=O)[O-])c2)c2ccccn2)o1,62%
14,CCOc1ccc(C(=O)Nc2ccc3oc(-c4ccc5ccccc5c4)nc3c2)cc1,74%
15,Cc1ccc(C(=O)NCc2nnnn2-c2ccc(C)c(C)c2)cc1,115%
16,Cc1cccc(N2CCN(C(=O)CN3C(=O)CSc4c3c(C)nn4-c3ccccc3)CC2)c1C,83%
17,CCn1nc(C)c(CCN(C)C(=O)Nc2ccc(C)c(Cl)c2)c1C,88%
18,CCOc1ccccc1N(CC)C(=O)Nc1cn(C)c(=O)c2ccccc12,94%
19,COc1cc(NC(=O)CC(c2cccs2)N2Cc3ccccc3C2=O)cc(OC)c1OC (centres undefined),49%
20,CCC(Sc1nc2nccnc2c(=O)n1Cc1ccc(Cl)cc1)C(=O)NC1CCCCC1 (centres undefined),19% (active)
